Screens (PubChem)
Hits are enriched below; roughly 11% of the tested compounds scored in any of these assays.
12-hLO inh: 12-hLO (ALOX12) enzyme inhibition | P18054 | purified 12-hLO, xylenol orange hydroperoxide absorbance | Potency, µM (titrated, usually from 57.1 µM), for the others: top-dose activity change, negative = inhibition, actives largely listed as inhibitors | 150,000 compounds, 0.12% hits | AID 1452; active = well fitted curve in the direction sought with a large enough effect; inconclusive = small, poorly fitted or top-dose-only effect, or another doubt; inactive = no such curve, though single readings can be large; an effect the other way counts as inactive or inconclusive; also: potency is read from the fitted curve at half-maximal effect; nearly all actives have a fitted effect of over 55% in size
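Hydroperoxide output read as Fe(III)-xylenol orange absorbance, 573-to-405 nm ratio, after 30 min reaction with 40 uM arachidonic acid. Enzyme: 150 nM purified human 12hLO, 15 min compound preincubation; 25 mM Hepes pH 7.0, room temperature.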
IMPase Li cell: IMPase inhibition in cells with lithium potentiation; Potency, µM (titrated, usually from 59.4 µM), for the others: at the top dose activity, negative = IMPase inhibition, usual class: inhibitors; AID 1457; CHO-M1 cells, IP1 TR-FRET (IP-One), carbachol + lithium; 210,000 compounds, 0.35% hits; active = well fitted curve in the direction sought with a large enough effect; inconclusive = small, poorly fitted or top-dose-only effect, or another doubt; inactive = no such curve, though single readings can be large; an effect the other way counts as inactive or inconclusive;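 also: IP1 builds up when IMPase is blocked and the TR-FRET signal falls; potency is read from the fitted curve at half-maximal effect; plate controls were basal vehicle for no effect and high inhibitor control for full effect; nearly all actives have a fitted effect of over 50% in size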
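Concentration–response in CHO-M1 cells, lithium-potentiated; 30 min at 37C. IP1 detected by competitive TR-FRET after 10 min lysis at RT. Hill-fitted AC50.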
PNC inhibitor: perinucleolar compartment assembly inhibition | PC3M PTB-GFP, PNC prevalence imaging, 16 h; stronger effect = lower value | activity change (PNC), negative = inhibition, % at 10 µM | 140,000 compounds, 3.1% hits | AID 2417;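 active = readout at or below -70, meaning at least 70% loss of cells showing the perinucleolar compartment, a nuclear body marking cancer cells; inconclusive = readout between -30 and a set limit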;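 also: plate controls were DMSO wells for no effect and camptothecin positive control wells for full effect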
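PC3M cells stably expressing PTB-GFP, 750–1000 cells/well, treated 16 h at 37 °C with compound (23 nl of library stock), in duplicate. After paraformaldehyde fixation and Hoechst stain, imaged at 20x; PNC prevalence scored by image analysis.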
HPGD block: HPGD (human) dehydrogenase inhibition; Potency, µM, for the others: at the highest dose activity change, negative = inhibition, hits mostly inhibitors; purified HPGD, NADH fluorescence kinetic, PGE2 substrate; 150,000 compounds, 4.3% hits; P15428; also: potency is read from the fitted curve at half-maximal effect
Target sequence (P15428 whole entry, looked up): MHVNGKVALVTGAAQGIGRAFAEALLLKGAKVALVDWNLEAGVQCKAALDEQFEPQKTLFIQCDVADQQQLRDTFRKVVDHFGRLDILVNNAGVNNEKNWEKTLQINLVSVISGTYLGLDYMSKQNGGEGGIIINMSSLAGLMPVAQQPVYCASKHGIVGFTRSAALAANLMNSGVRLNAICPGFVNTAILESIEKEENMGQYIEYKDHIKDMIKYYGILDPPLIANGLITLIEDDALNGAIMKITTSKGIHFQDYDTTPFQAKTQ
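20 nM HPGD preincubated 15 min at room temperature with compound in 50 mM Tris-HCl pH 8, 0.01% Tween 20. Started with 1 mM NAD+ and 30 uM prostaglandin E2; NADH fluorescence (360/450 nm) read 5 times over 30-s intervals, last minus first.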
IMPase inh: membrane-permeable compound that blocks inositol monophosphatase | inhibition (IP1 accumulation), % at 46.1 µM | AID 901 | P97697 | CHO-M1 cells, IP1 accumulation, HTRF TR-FRET ratio | 120,000 tested, under 10 active; active = well fitted curve in the direction sought with a large enough effect in the signal ratio, not every such curve was filed as active; inconclusive = small, poorly fitted or top-dose-only effect, or a change in a side signal; inactive = no such curve, though single readings can be large or run the other way; the % refers to the signal ratio;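 also: cells stimulated with carbachol in lithium chloride buffer; plate controls were DMSO basal wells for no effect and reference inhibitor wells for full effect; higher means more IMPase inhibition seen as more IP1 and lower FRET ratio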
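Carbachol-driven Gq signalling in CHO-M1 cells (2000/well) generates IP1. Compounds that block IMPase raise IP1 and so reduce the FRET signal from Eu-anti-IP1 and d2-IP1 after a 10 min room-temperature lysis.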
ALDH1A1 block: blocks purified human ALDH1A1 activity | 220,000 compounds, 7.3% hits | P00352 | Potency, µM (series often up to 75.3 µM), for the others: at the top dose activity, negative = inhibition, actives largely listed as inhibitors | Purified ALDH1A1, NADH fluorescence, propionaldehyde substrate;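 also: potency is read from the fitted curve at half-maximal effect; plate controls were no enzyme wells and a reference inhibitor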
Target sequence (P00352 whole entry, looked up): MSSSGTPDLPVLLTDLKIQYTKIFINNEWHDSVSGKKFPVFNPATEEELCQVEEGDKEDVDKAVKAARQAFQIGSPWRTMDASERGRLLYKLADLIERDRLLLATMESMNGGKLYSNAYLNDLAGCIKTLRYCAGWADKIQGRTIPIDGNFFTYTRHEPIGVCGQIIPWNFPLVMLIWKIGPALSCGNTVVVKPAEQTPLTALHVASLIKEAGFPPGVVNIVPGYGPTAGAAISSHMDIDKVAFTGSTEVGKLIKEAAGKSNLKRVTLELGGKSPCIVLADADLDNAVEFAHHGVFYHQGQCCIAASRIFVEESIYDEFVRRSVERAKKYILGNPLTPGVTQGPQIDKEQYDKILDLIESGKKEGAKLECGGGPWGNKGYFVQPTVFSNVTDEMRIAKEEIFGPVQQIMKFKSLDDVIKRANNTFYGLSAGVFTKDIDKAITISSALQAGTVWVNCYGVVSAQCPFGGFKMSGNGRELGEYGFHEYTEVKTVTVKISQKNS
* hit, by the source's call; [ ] = dose if it differs, or a comment. Unless noted, calls follow the shape of the dose curve; as a rule, active = well fitted inhibition curve with a large enough effect (not every such curve was filed as active); inconclusive = small, poorly fitted or top-dose-only effect, or another doubt; inactive = no such curve, though single readings can be large or run the other way. Unless noted, % is scaled to controls: 0 for no effect and ±100 for the full control effect.

How did Cc1ccccc1CSc1nc2c(c(=O)[nH]1)CCCC2 do in these assays?
12-hLO inh: 3%; IMPase Li cell: 27%[38.3 µM]; PNC inhibitor: 13; HPGD block: 4µM*; IMPase inh: 0; ALDH1A1 block: 10%

Results for O=C(COC(=O)C1CC2C=CC1C2)Nc1ccc2c(c1)OC(F)(F)O2 (configuration not stated) ?
12-hLO inh: -8%; IMPase Li cell: 21%; PNC inhibitor: -100*; HPGD block: -14%; IMPase inh: -3; ALDH1A1 block: inconclusive

What do the screens show for `CCOC(=O)c1cc(C#N)c(N2CCN(C(=O)c3ccccc3)CC2)nc1C(F)(F)F`?
ALDH1A1 block: 13µM*

What do the screens show for `CCS(=O)(=O)C1=NN2C(=N)/C(=C\c3ccc(SCc4ccco4)o3)C(=O)N=C2S1`?
IMPase Li cell: 1%; ALDH1A1 block: 1.8µM*

How did Cc1nc2cnc(N3CCN(C)CC3)nc2n(C2CC2)c1=O do in these assays?
IMPase Li cell: -25%; ALDH1A1 block: inconclusive

Results for Clc1cccc(Cl)c1COc1ccccc1CNn1cnnc1 ?
IMPase Li cell: 1%; ALDH1A1 block: -6%

Results for COc1ccccc1-c1nn2c(C3COc4ccccc4O3)nnc2s1 (configuration not stated) ?
12-hLO inh: -9%; IMPase Li cell: 32µM*; PNC inhibitor: inconclusive; HPGD block: inconclusive; IMPase inh: 5; ALDH1A1 block: inconclusive

What do the screens show for `CC(C)(C)OC(=O)NCCCC1=CC2=CC(=O)C(C)(OC(=O)c3cnc4ccccc4n3)C(=O)C2=CO1` (configuration not stated)?
12-hLO inh: -5%; IMPase Li cell: 13%; HPGD block: -11%; ALDH1A1 block: 0%

Results for CCc1cc2c(nc1CC)CCN(CC/C(C)=N/OC[C@@H](O)COCc1ccco1)C2 ?
ALDH1A1 block: 16%[13.5 µM]

How did CC1/C=C/C=C/C=C/C=C/C=C/C=C/C=C/C(OC2OC(C)C(O)C(N)C2O)CC2O[C@@](O)(CC(O)CC(O)C(O)CCC(O)CC(O)CC(=O)OC(C)[C@H](C)C1O)CC(O)C2C(=O)O (some centres not stated) do in these assays?
12-hLO inh: -6%; IMPase Li cell: 15%; HPGD block: inconclusive; ALDH1A1 block: inconclusive

What do the screens show for `COc1cc(OC)cc(-c2nc3ccccc3c(=O)n2OC(=O)c2ccc(Br)cc2)c1`?
12-hLO inh: -15%; IMPase Li cell: -5%; PNC inhibitor: -116*; HPGD block: -16%; ALDH1A1 block: -4%

Results for CCOc1ccc(NC(=O)Cn2c(=O)oc3ccccc32)cc1 ?
12-hLO inh: -6%; IMPase Li cell: 21%[38.3 µM]; PNC inhibitor: -15; HPGD block: 10µM*; IMPase inh: 4; ALDH1A1 block: -8%

What do the screens show for `CC(C)CNS(=O)(=O)c1ccc(CCC(=O)N2CCN(c3ccc(F)cc3)CC2)cc1`?
IMPase Li cell: 3%; ALDH1A1 block: inconclusive

Results for N#Cc1c(NC(=S)NC(=O)c2ccccc2)sc2c1CCCC2 ?
12-hLO inh: -2%; IMPase Li cell: -4%; PNC inhibitor: inconclusive; HPGD block: 25µM*; ALDH1A1 block: 3.2µM*

What do the screens show for `O=C(/C=C/c1ccco1)Nc1cccnc1`?
IMPase Li cell: -1%; ALDH1A1 block: 28µM*

How did COCCOCC(O)CN1CCN(c2ccccc2)CC1 (configuration not stated) do in these assays?
12-hLO inh: -7%; IMPase Li cell: 15%[38.3 µM]; PNC inhibitor: inconclusive; HPGD block: -8%; IMPase inh: -14; ALDH1A1 block: inconclusive

What do the screens show for `O=C(O)C1C(c2ccccc2)C(C(=O)Oc2ccccc2)C1c1ccccc1` (configuration not stated)?
12-hLO inh: -1%; IMPase Li cell: 36%[38.3 µM]; PNC inhibitor: inconclusive; HPGD block: -5%; IMPase inh: 3; ALDH1A1 block: 16µM*

Results for OCC#CCSc1nnc(-c2ccc(Br)cc2)o1 ?
12-hLO inh: -2%; IMPase Li cell: -10%[38.3 µM]; PNC inhibitor: -14; HPGD block: -1%; IMPase inh: 1; ALDH1A1 block: 12%

What do the screens show for `Cc1cccc(NC(=S)NNC(=O)COc2ccc(Cl)cc2Cl)c1`?
12-hLO inh: inconclusive; IMPase Li cell: 6%; PNC inhibitor: 65; HPGD block: inconclusive; IMPase inh: -1; ALDH1A1 block: 6.3µM*

What do the screens show for `Cc1cccc(NC(=S)NC(=O)/C=C/c2ccco2)c1`?
IMPase Li cell: 0%; ALDH1A1 block: 24µM*

Results for Cc1c(C(=O)NCCSCc2ccccc2)cccc1[N+](=O)[O-] ?
IMPase Li cell: 5%; ALDH1A1 block: 3.2µM*

What do the screens show for `CC1CCC(C(=O)NC(C(=O)N2CCc3ccccc3C2)C(C)C)CC1` (configuration not stated)?
12-hLO inh: -4%; IMPase Li cell: 42%[38.3 µM]; PNC inhibitor: 19; HPGD block: -8%; IMPase inh: 7; ALDH1A1 block: -15%

Results for CC(C)NC(=O)C1CCN(C(=O)c2cc3sccc3n2Cc2ccc(F)cc2)CC1 ?
12-hLO inh: -1%; IMPase Li cell: 29%[38.3 µM]; PNC inhibitor: -22; HPGD block: 0%; IMPase inh: -3; ALDH1A1 block: 13µM*

What do the screens show for `O=C(c1ccc(CN2CCOCC2)cc1)N1CCC(Cc2ccccc2)CC1`?
12-hLO inh: 3%; IMPase Li cell: 5%[38.3 µM]; PNC inhibitor: -29; HPGD block: -19%; IMPase inh: 3; ALDH1A1 block: -3%

How did Cc1cnc(CNc2cc(-c3ccccc3C(F)(F)F)ncn2)cn1 do in these assays?
IMPase Li cell: 4%; ALDH1A1 block: -2%

Results for CC(=O)c1c(C)cc(C)c(CSc2nc(C)cc(=O)[nH]2)c1C ?
12-hLO inh: -8%; IMPase Li cell: 6%[38.3 µM]; PNC inhibitor: -112*; HPGD block: inconclusive; IMPase inh: -5; ALDH1A1 block: -15%

What do the screens show for `Cc1cc(C)nc(NS(=O)(=O)c2ccc(NC(=O)C3(c4ccccc4)CCCC3)cc2)n1`?
12-hLO inh: -1%; PNC inhibitor: -115*; IMPase inh: 7; ALDH1A1 block: 21%

Results for CNc1ncncc1-c1ccc(C(=O)N(C)C)cc1 ?
12-hLO inh: -2%; IMPase Li cell: 2%; HPGD block: inconclusive; ALDH1A1 block: inconclusive

Results for O=C1CC(c2ccc(F)cc2)Cc2nc(N3CCc4ccccc43)ncc21 (configuration not stated) ?
12-hLO inh: 1%; IMPase Li cell: inconclusive; PNC inhibitor: 16; HPGD block: inconclusive; IMPase inh: -4; ALDH1A1 block: inconclusive
